# Shiga toxin inh = inhibitors of Shiga toxin in Vero cells. actives 9.2% (n = 290,000). AID 2315. Vero cells, Shiga toxin protein synthesis inhibition reporter. inhibition, % at 38.7 µM; in the data active means inhibition mostly above about 28%, no sharp cut-off; inactive means mostly below about 43%; further: 0% is about no effect
# Pf growth 48h = inhibits P. falciparum growth in the first generation, 48 h | Potency, µM (doses to about 28.7 µM), for the others: at the top dose activity change, negative = inhibition, hits mostly inhibitors | P. falciparum luciferase growth in erythrocytes, 48 h | actives 5.9% (n = 310,000) | AID 504832; further: potency means the concentration at half of the fitted maximal effect; on the % scale 0 is the no-effect control and ±100 the full control effect
#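 A one-generation exposure of luciferase-tagged malaria parasites in RPMI 1640/Albumax erythrocyte culture, 37 C and 5% CO2. Inhibition is inferred from decreased luminescence after adding detection reagent.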
# NS1 inh = inhibitors of influenza NS1 protein function | AID 2326 | Potency, µM (highest dose often 46.1 µM), for inactives: at the top dose activity, positive = more growth | actives 0.4% (n = 270,000); calls by dose curve; further: potency means the concentration at half of the fitted maximal effect; actives are rising curves; nearly all actives have a fitted effect of over 50% in size
#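 Read-out: OD600 growth recovery of NS1-expressing budding yeast. Cells grown overnight at 30C in -URA glucose medium, washed, resuspended and diluted 1:100 in 2% galactose assay medium, pH 6.0. Same strain lacking NS1 served as positive control.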
# CHX counter = affects cycloheximide protein synthesis inhibition readout, counter-screen. cell reporter, cycloheximide protein synthesis inhibition counterscreen. actives 12% (n = 300,000). max response, %; in the data active means max response mostly above about 13%, no sharp cut-off; inactive means mostly below about 14%; further: read at 38.3 µM for the half of the compounds with a filed dose; 0% is about no effect
# Pf growth 96h = inhibits malaria parasite growth, 96 h | P. falciparum luciferase reporter growth, 96 h | Potency, µM (top dose mostly 28.7 µM), for the others: at the top dose activity change, negative = inhibition, most hits filed as inhibitors | actives 6.9% (n = 320,000); further: potency means the concentration at half of the fitted maximal effect; on the % scale 0 is the no-effect control and ±100 the full control effect
#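 Erythrocytes infected with luciferase-expressing P. falciparum were dispensed at 2% hematocrit and 0.05% parasitemia (final), then incubated with compounds 96 hours at 37 C in 5% CO2. Luminescence after detection reagent addition reported growth.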
# SARS PLP yeast = SARS-CoV PLP inhibition in yeast | S. cerevisiae expressing SARS-CoV PLpro, growth rescue | Potency, µM (titrated, usually from 32.9 µM), inactives show top-dose activity, positive = growth rescue, actives largely listed as activators | actives 0.19% (n = 330,000) | AID 485353; calls by dose curve; further: potency means the concentration at half of the fitted maximal effect; 0% is about no effect; nearly all actives have a fitted effect of over 55% in size
# Active calls of the source: *; ? = inconclusive; . = no result shown. Compounds with a hit are over-represented: about 21% of the library has one in this group of screens. Unless noted, the call rests on the fitted dose curve; in most records, active means well fitted inhibition curve with a large enough effect; inconclusive means small, poorly fitted or top-dose-only effect, or another doubt; inactive means no such curve, though single readings can be large or run the other way.
SMILES,Shiga toxin inh,Pf growth 48h,NS1 inh,CHX counter,Pf growth 96h,SARS PLP yeast
CCN(CC)CCOC(=O)c1ccc(NC(=O)CCNC(=O)Cn2ccc3ccccc3c2=O)cc1,-2,-2%,0%,-2,12µM*,-3%
Brc1ccc(-c2cn3cccnc3n2)cc1,75*,81%,-4%,35*,.,-17%
CC(=O)c1ccc(N2CCN(C(=O)CCC(=O)c3cccs3)CC2)cc1,30,-17%,.,-1,?,-2%
Cc1c(N(C)S(=O)(=O)c2cc(C(=O)NCC3CCCO3)ccc2Cl)c(=O)n(-c2ccccc2)n1C (stereo not given),.,-22%,.,.,10%,.
Cc1cccc(/C=C/c2nc3ccccc3c(=O)[nH]2)c1,112*,-16%,2%,29*,-19%,1%
COc1ccc(C(=O)NC2CCN(S(=O)(=O)c3ccccc3F)CC2)cc1,-6,10µM*,-2%,-3,-13%,1%
Cc1ccc(C(=O)Nc2c(N)nc(SCC(=O)NCC3CCCO3)[nH]c2=O)cc1 (stereo not given),-4,3%,-3%,1,0%,0%
O=C(CCc1ccccc1)NC(=S)Nc1ccccc1Br,52*,12%,3%,13,23%,-1%
C/C(NCCN1CCOCC1)=C(\C#N)C(N)=O,-3,10%,9%,-7,1.7µM*,12%
CN(C)S(=O)(=O)c1ccc(NC(=O)c2ccc3ncsc3c2)cc1,62*,?,-5%,22,?,-1%
CCn1c(SCC(=O)c2ccc3c(c2)OCCO3)nnc1C(C)C,35,-19%,-7%,19*,?,2%
COc1ccc(C(=O)NC(=S)N2CCNC(=O)C2)cc1Br,-2,1%,7%,-7,-18%,0%
Cn1cnc2c(=O)[nH]cc([N+](=O)[O-])c21,2,?,3%,-4,?,-4%
Cc1ccc(C)c(S(=O)(=O)NCCCc2ccccc2)c1,-2,-4%,-41%,7,23%,-5%
COc1ccc(Cn2c(C3CC3)nc3ccc(NC(=O)c4cccnc4)cc3c2=O)cc1,54*,?,3%,22*,0%,-1%
O=C(CCN1CCN(Cc2ccccc2)CC1)Nc1ccc(OCc2ccccc2)cc1,-7,.,-10%,-3,?,-13%
CCc1ccc(NC(=O)C2CCC(CNS(=O)(=O)c3ccc4c(c3)CC(C)N4C(C)=O)CC2)cc1 (stereo not given),-1,.,.,-3,.,.
COc1ccc(OCc2cc(C(=O)NC(C)c3cnn(C)c3)no2)c(Cl)c1 (stereo not given),47*,-3%,-22%,38*,1%,3%
Cc1ccccc1-c1cc(C(=O)N/N=C/c2cccnc2)c2ccccc2n1,-13,10µM*,-8%,3,-15%,3%
CC(=O)Nc1ccc(/C=C/c2nc3ccccc3o2)cc1,101*,.,-34%,54*,129%,-7%
CSc1nc2sc3c(c2c(=O)[nH]1)CCC3,-6,-1%,0%,-2,1%,1%
Cc1ccccc1-c1noc(-c2ccccc2C(=O)NCc2ccco2)n1,60*,-12%,-4%,18*,-17%,-1%
CC(=O)Nc1ccccc1NC(=O)C/C(C)=N/NC(=O)c1ccccn1,61*,69%,1%,38*,?,0%
O=C(NCc1ccc2c(c1)OCO2)C1CCC(=O)N1C1CCCC1 (stereo not given),-11,4%,.,-7,?,-6%
Cc1ccc(Cn2c(O)c(N=NC(=S)Nc3ccccc3F)c3cc(S(=O)(=O)N4CCOCC4)ccc32)cc1,10,3.3µM*,.,7,1%,2%
SMILES,Shiga toxin inh,Pf growth 48h,NS1 inh,CHX counter,Pf growth 96h,SARS PLP yeast
Cc1c(C(=O)NCc2cccs2)oc2ccc(Br)cc12,40,51%,-8%,30*,.,13%
Nc1nc(Nc2ccccc2)nc2ccccc12,56,3.3µM*,-34%,28,?,-17%
CCCCS(=O)(=O)/C=C\C=C/S(=O)(=O)CCCC,-26,9.3µM*,-84%,-9,?,-33%
CCOc1cc(S(=O)(=O)NCC2OCCc3ccccc32)c(OCC)cc1-n1cnnn1 (stereo not given),-20,?,1%,-4,.,-6%
CC(C)OP(=O)(CCP(=O)(OC(C)C)OC(C)C)OC(C)C,-8,1%,0%,-1,1%,-1%
COc1cc(/C=C(\C#N)C(=O)N2CCCCC2)ccc1O,5,?,7%,2,?,.
O=C1NC(=Nc2ccccc2Cl)SC1(CO)CO,-8,-3%,-15%,-2,13µM*,17%
O=C(N/N=C/c1ccc(Cl)cc1Cl)c1ccncc1,45*,20%,-13%,24*,35%,-2%
COC(=O)CSc1nc2c(c(-c3ccco3)c1C#N)CCCC2,2,1.9µM*,-53%,9,.,-5%
Cc1cc(NC(=O)CSc2nnc(-c3ccc(Br)o3)n2Cc2ccccc2)no1,-12,?,-4%,11,?,10%
O=C1C(=O)N(C/C=C/c2ccccc2)c2ccccc21,-9,9%,-36%,-1,30%,-3%
COc1ccccc1CN1CCCC(CN(CCN(C)C)C(=O)c2ccc(C)cc2)C1 (stereo not given),-5,0%,2%,1,?,0%
CCN(CC)CCCn1c(C)cc2c(c1=O)C(c1ccc(OC)c(OC)c1OC)C(C#N)=C(N)O2 (stereo not given),-8,?,-6%,-6,0.93µM*,8%
N#Cc1ccccc1N1CCN(C(=O)c2ccc(NC(=O)c3ccc(Br)o3)cc2)CC1,.,?,.,.,?,3%
CC(C)C(=O)Nc1nc(-c2ccc([N+](=O)[O-])cc2)cs1,40,35%,2%,19,91%,1%
COc1cc(-c2nc(CN3CCN(CC(C)C)C(=O)[C@@H]3C)c(C)o2)ccc1F,-19,9.3µM*,3%,0,-29%,0%
N=c1c2c(ncn1CCCO)Oc1c(ccc3ccccc13)C2c1ccccc1 (stereo not given),-9,?,-6%,7,?,-3%
CC(c1ccon1)N(C)Cc1cn(C)nc1-c1cccc(Cl)c1 (stereo not given),-3,-5%,-6%,-1,?,0%
O=C(NCCc1ccc(F)cc1)C(=O)Nc1cc2c3c(c1)CC(=O)N3CCC2,.,?,.,.,?,-1%
O=C(Nc1ccc(N2CCN(C(=O)c3cccs3)CC2)cc1)c1cccnc1,-4,?,-2%,-4,2.9µM*,2%
CCOC(=O)/C(O)=C/c1ncc(C(F)(F)F)cc1Cl,43,37%,-9%,2,30%,-1%
COc1ccc(-n2c(N)c(C(=O)Nc3c(C)n(C)n(-c4ccccc4)c3=O)c3nc4ccccc4nc32)cc1,-5,4.7µM*,7%,-3,1.7µM*,1%
COc1cccc(-c2nc(-c3ccccc3)c(-c3ccccc3)[nH]2)c1OCC(=O)O,-4,?,?,-1,183%,6%
COc1ccc(OC[C@@H](O)CNC(=O)c2cccc3c2C(=O)c2ccc(Cl)cc2S3(=O)=O)cc1,.,?,.,.,2.1µM*,-5%

# Compound activity as filed in PubChem.
